Source: PubChem BioAssay (Paczesny and Yang Labs, IUPUI and University of Michigan)
This excerpt belongs to a sample that is enriched for hits.
ST2 IL33 inh = inhibitors of human ST2 (IL1RL1) binding to IL-33, primary screen, biochemical, AlphaLISA; inhibition, % for hits at 17 µM; actives 2.3% (n = 78,000); AID 1259354, 2018; AlphaLISA ST2-Fc/biotin-IL-33 interaction, 1 h; in the data active = inhibition above about 30%
Target sequence (Q01638 whole entry, looked up): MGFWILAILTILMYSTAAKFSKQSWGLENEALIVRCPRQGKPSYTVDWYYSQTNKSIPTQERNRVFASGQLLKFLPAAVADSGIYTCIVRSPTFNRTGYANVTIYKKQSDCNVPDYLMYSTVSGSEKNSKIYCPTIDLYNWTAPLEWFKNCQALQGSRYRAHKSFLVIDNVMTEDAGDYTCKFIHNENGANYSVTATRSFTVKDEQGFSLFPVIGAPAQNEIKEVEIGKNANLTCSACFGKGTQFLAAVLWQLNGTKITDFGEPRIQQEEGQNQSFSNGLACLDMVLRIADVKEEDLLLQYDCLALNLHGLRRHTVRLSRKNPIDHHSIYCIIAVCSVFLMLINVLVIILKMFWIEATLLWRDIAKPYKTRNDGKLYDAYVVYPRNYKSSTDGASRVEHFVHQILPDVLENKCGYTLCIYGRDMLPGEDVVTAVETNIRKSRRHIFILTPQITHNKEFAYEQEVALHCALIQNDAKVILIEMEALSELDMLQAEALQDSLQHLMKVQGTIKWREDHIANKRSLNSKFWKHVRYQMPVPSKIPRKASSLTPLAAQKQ
* = called active by the depositor; i = inactive.

SMILES	ST2 IL33 inh
CCc1ccc(C(=O)c2c[nH]c3ccc(C)cc3c2=O)cc1	i
Cn1c(=O)cc2c3c(c(N4CCCCC4)ccc31)C(=O)c1ccccc1-2	44%*
Cc1ccc2nc(-c3cc(N=Cc4cccc([N+](=O)[O-])c4)ccc3O)[nH]c2c1	43%*
COc1cc(C2=N/C(=C\C=C\c3ccccc3)C(=O)O2)cc(OC)c1OC	30%*
COc1ccc(C2C(C(N)=O)=C(C)Nc3nc(SCc4ccccc4)nn32)cc1OC (stereo not given)	i
Cc1cccc(NS(=O)(=O)c2ccc(F)cc2)c1	i
COCC(c1ccccn1)N(C)C(=O)c1cccc(-n2nc(C)cc2C)c1 (stereo not given)	i
Cc1cc(C(=O)NCCCSc2nnc(C)s2)nc(C)n1	i
O=C(Nc1ccccc1F)c1ccc2nc(-c3ccco3)c(-c3ccco3)nc2c1	i
COc1ccc2oc(=Nc3ccc(-c4ccccc4)cc3)c(C(N)=O)cc2c1	i
CCN(Cc1noc(CC(C)C)n1)C(=O)c1cccc(-n2cccn2)c1	i
CN1C[C@@H](NS(=O)(=O)c2ccccc2)C[C@H]1c1nc(-c2ccccc2)no1	i
c1ccc(CCCN2CCN(Cc3ccccc3)CC2)cc1	i
Cc1ccc2c(c1)c1c(n2CCC#N)C(=O)CCC1	i
COc1ccc(N2C(=O)NC(=O)/C(=C/c3cc(Br)c(O)c([N+](=O)[O-])c3)C2=O)cc1	i
Cc1ccc(S(=O)(=O)N2CCN(c3nc(C)cc(N4CCCC4)n3)CC2)cc1	i
CC1(C)COC(=O)C1OC(=O)c1ccccc1 (stereo not given)	i
C=CCNC(=O)c1noc2c1CCc1ccccc1-2	i
C=CCOc1ccc(C=Nc2ccc(C)c(Cl)c2)c(O)c1	92%*
CC(C)C1=NOC(C(=O)N2CCc3c(cc(-c4ccncc4)c(=O)n3CCN3CCCCC3)C2)C1 (stereo not given)	i
O=C(Cn1ccc2ccccc2c1=O)NCC(=O)N1CCCCCC1	i
CCN(CC)c1ccc(CNc2ccc3c(c2)ncn3C(C)(C)C)cc1	40%*
CCN(CC)S(=O)(=O)c1ccc(Br)c(C(=O)O)c1	i
COc1cc([N+](=O)[O-])ccc1NC(=O)c1c(C)nn(-c2ccccc2)c1Cl	i
CN(Cc1cn[nH]c1-c1ccc(F)cc1)C(=O)c1cnn2c1CCCC2	i
SMILES	ST2 IL33 inh
CN(C)C(N)=NC(N)=Nc1ccccc1	i
O=C(O)CN=C(NS(=O)(=O)c1ccccc1)c1ccc(F)cc1	i
O=C1CCc2cc(S(=O)(=O)N3CCc4ccccc4C3)ccc2N1	i
O=C1NC(=Nc2ccccc2)S/C1=C/c1cc2c(cc1Br)OCO2	i
O=C(Nc1ccccc1C1CC1)c1ccc(Cl)cc1	i
Cc1ccc(N=Cc2cc(Br)cc(Cl)c2O)c(O)c1	i
CCOc1ccc(C2CC(c3ccc(CC)cc3)Nc3ncnn32)cc1 (stereo not given)	i
c1cncc(-c2nnc([C@H]3CCN(Cc4ccncc4)C3)o2)c1	i
COc1ccc(C)cc1NC(=O)c1cnc(Nc2ccccc2OC)c2ccccc12	i
O=C1NC(=O)c2cc(N=Cc3ccc(Cl)cc3Cl)ccc21	70%*
Cc1ccc(SC(C)C(=O)NCc2cnn3ccccc23)cc1 (stereo not given)	i
COc1ccc(C2CC(c3ccccc3)=NN2C(=O)c2ccc(F)cc2)cc1 (stereo not given)	i
CCC1CCCCN1S(=O)(=O)c1ccc2[nH]c(=O)cc(C(=O)NCc3cccs3)c2c1 (stereo not given)	i
CC1(C)CC(=O)C2=C(C1)Nc1ccccc1NC2c1ccc(Cl)c(Cl)c1 (stereo not given)	i
CCOC(=O)C1(CCOc2ccccc2)CCN(Cc2cccc(C)n2)CC1	83%*
Cc1ccccc1CNC(=O)COc1ccc(Cl)cc1Cl	i
FC(F)(F)c1ccc(N2CCN(Cc3ccccc3)CC2)nc1	i
COCC1(Cn2cnc(-c3ccccc3)c2-c2cccc3cnccc23)CC1	i
COc1ccc(-c2cc(-c3ccccc3)nc(Br)c2C#N)cc1	i
COc1ccccc1/C=C/C1=NC(=C\c2ccc(C(C)C)cc2)/C(=O)O1	45%*
Oc1ccc(N=Cc2nc(-c3ccccc3)oc2O)cc1	i
C=CCc1c(C)nc2nc(SCC(=O)Nc3ccc(C)cc3)nn2c1C	i
CCOc1ccc(-n2c(SCc3ccccc3)nc3c(c2=O)SCC3)cc1	i
CC1=C(C(N)=O)C(c2ccc(Cl)cc2)n2nc(SCc3ccccc3F)nc2N1 (stereo not given)	i
Cc1ccc(NC(=O)c2cccc(S(=O)(=O)Nc3cccc(C(=O)O)c3)c2)cc1	i
SMILES	ST2 IL33 inh
O=C(C1CC1)N1CCc2cc(S(=O)(=O)NCc3ccc4c(c3)OCO4)ccc21	36%*
O=[N+]([O-])c1ccccc1CN1CCN(c2ncccn2)CC1	31%*
Cn1c(SCC(=O)Nc2nccs2)nnc1C(O)c1ccccc1 (stereo not given)	i
CN(C)S(=O)(=O)c1cc([N+](=O)[O-])ccc1N1CCCCCC1	i
O=C1OC(c2ccccc2)OC(=O)C1=Cc1ccc(-c2cc(C(=O)O)ccc2Cl)o1 (stereo not given)	i
CC(C)Oc1ccc(C(=O)N2CCC(C(Cc3ccc(F)cc3F)N(C)C(=O)C3CC3)CC2)cc1 (stereo not given)	i
Cc1ccc(C2=N/C(=C\c3ccc([N+](=O)[O-])cc3)C(=O)O2)cc1[N+](=O)[O-]	i
C[C@H](O)Cn1cnc(-c2ccccc2)c1-c1ccc(Cn2cccn2)cc1	i
Cc1ccc(NS(=O)(=O)c2ccc(F)cc2)c(C)c1	i
CCOc1ccc2nc(N3CCCC3C(=O)NCCc3ccc(OC)cc3OC)nc(C)c2c1 (stereo not given)	i
N#Cc1sc2nc(N3CCOCC3)c3c(c2c1N)CCCC3	i
C=CCn1c(SCC(=O)Nc2sc3c(c2C(=O)OCC)CCC3)nc2ccccc2c1=O	i
Oc1c(C=Nc2ccc(Br)cc2)[nH]c2ccc(Br)c(Cl)c12	30%*
CCCOc1ccc2oc(=O)c3c(c2c1)CCCN3C(=O)CN1CCN(c2ncccn2)CC1	i
O=C1CCC(C(=O)N2CCN(c3ccccc3)C(=O)C2)CN1CCc1ccc(Cl)cc1 (stereo not given)	i
COc1cc(C(c2ccc(C)o2)c2ccc(C)o2)c([N+](=O)[O-])cc1OC	36%*
COc1ccc(C2=C/C(=C3/c4ccccc4-c4ncccc43)C(=O)O2)c(OC)c1	31%*
COc1cc(/C=C/c2ccc3cccc(O)c3n2)cc(Cl)c1OC	34%*
CCN(CC)CCN(CC)C(=O)Cn1nnnc1CN1CCOCC1	i
COc1ccc(N=Cc2c(O)n(-c3ccccc3C)c(=O)c3ccccc23)c(OC)c1	43%*
CN(C)c1cc(N2CC[C@@](C)(O)[C@@H](Cc3ccccc3)C2)ncn1	i
Cc1cc(C)nc(NC(=O)c2ccccc2F)c1	30%*
Cc1ccc2c(-c3cc4c(n(CC5CC5)c3=O)CCN(C(=O)c3ccc5c(c3)OCO5)C4)cccc2n1	i
